Results reported in PubChem BioAssay (Tox21).
Records with an inconclusive call do not appear. Active and inactive are the calls of the source. Unless noted, calls come from the whole dose curve; as a rule, active = well fitted curve in the direction sought with a large enough effect in the repeat runs; inconclusive = weak or mixed curves; inactive = no such curve, though single readings can be large; an effect the other way counts as inactive or inconclusive.

What was measured:
[1] = qHTS assay to identify aromatase inhibitors - cell viability counter screen (AID 743084);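 note: cells stimulated with testosterone during compound exposure; nearly all actives have a fitted effect of over 55% in size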
[2] = target: Aryl hydrocarbon receptor (Homo sapiens) (UniProt P35869); test: qHTS assay to identify small molecule that activate the aryl hydrocarbon receptor (AhR) signaling pathway (AID 743085);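 note: HG2L7.5c1 human HepG2 liver cells with stably integrated DRE-driven firefly reporter; series mostly up to about 70 µM; nearly all actives have a fitted effect of over 15% in size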
Chain of Aryl hydrocarbon receptor (Homo sapiens) (P35869 whole entry, looked up): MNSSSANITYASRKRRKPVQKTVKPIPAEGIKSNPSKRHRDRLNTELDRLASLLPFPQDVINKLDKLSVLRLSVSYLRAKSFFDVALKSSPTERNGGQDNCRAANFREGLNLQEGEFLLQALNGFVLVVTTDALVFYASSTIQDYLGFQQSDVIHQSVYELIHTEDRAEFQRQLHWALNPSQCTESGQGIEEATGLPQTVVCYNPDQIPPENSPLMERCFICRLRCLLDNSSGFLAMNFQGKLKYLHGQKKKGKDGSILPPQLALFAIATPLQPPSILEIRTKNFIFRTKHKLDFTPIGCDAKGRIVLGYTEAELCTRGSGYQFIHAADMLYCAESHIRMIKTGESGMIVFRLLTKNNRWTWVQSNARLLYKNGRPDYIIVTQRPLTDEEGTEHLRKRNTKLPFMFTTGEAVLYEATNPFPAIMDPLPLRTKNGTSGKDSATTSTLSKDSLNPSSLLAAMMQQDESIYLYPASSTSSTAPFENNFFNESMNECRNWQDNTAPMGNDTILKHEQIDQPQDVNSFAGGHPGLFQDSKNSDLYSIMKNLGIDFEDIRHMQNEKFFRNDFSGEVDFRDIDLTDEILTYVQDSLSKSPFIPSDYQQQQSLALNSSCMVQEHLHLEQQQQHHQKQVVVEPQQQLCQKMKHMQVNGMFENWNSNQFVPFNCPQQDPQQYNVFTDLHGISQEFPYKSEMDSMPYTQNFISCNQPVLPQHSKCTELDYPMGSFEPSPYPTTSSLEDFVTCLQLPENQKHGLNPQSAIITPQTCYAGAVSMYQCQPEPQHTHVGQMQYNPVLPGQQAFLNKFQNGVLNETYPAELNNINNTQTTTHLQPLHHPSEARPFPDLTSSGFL
Outline: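 Measured in HG2L7.5c1 cells: CellTiter-Fluor signal (30 min incubation, 37C) for viability, then luciferase luminescence (30 min, room temperature). Compound contact time was 24 h at 37C, following a 5 h pre-incubation.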

[3] = qHTS assay to identify small molecule that activate the aryl hydrocarbon receptor (AhR) signaling pathway - cell viability counter screen (AID 743086);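 note: HepG2 liver cells carrying the AhR DRE luciferase reporter; series mostly up to about 70 µM; nearly all actives have a fitted effect of over 45% in size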
Outline: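 HepG2-AhR-luc (HG2L7.5c1) cells, 4000/well, treated 24 h at 37 C with compound; viability measured as CellTiter-Fluor fluorescence after 30 min in the same wells as the luciferase read.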

[4] = target: Peroxisome proliferator-activated receptor gamma (Homo sapiens) (UniProt P37231); test: qHTS assay to identify small molecule agonists of the peroxisome proliferator-activated receptor gamma (PPARg) signaling pathway (AID 743094; active = well fitted activation curve with a large enough effect in the signal ratio in the repeat runs, not every such curve was filed as active; the % refers to the signal ratio)
Chain of Peroxisome proliferator-activated receptor gamma (Homo sapiens) (P37231 whole entry, looked up): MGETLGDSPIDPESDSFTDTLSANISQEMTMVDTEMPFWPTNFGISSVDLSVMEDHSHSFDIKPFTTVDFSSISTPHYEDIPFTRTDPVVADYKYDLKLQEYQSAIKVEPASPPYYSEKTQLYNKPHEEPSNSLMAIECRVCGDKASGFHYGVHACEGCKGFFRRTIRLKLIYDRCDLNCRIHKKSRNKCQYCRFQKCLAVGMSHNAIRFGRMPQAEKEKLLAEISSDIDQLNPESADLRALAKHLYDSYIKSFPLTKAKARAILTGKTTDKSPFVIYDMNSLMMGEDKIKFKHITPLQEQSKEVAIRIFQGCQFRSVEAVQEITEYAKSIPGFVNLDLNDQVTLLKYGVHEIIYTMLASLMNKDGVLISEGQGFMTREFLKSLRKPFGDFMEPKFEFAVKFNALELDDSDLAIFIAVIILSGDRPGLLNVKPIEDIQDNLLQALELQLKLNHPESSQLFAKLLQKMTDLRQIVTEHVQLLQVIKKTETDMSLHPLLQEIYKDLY
Outline: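 Fluorescence-based beta-lactamase readout in HEK293H PPARg UAS-bla cells after 17 h compound exposure (37C) and 1 h B/G FRET substrate incubation at room temperature.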

[5] = target: Peroxisome proliferator-activated receptor gamma (Homo sapiens) (UniProt P37231); test: qHTS assay to identify small molecule antagonists of the peroxisome proliferator-activated receptor gamma (PPARg) signaling pathway (AID 743191; calls by dose curve; note: nearly all actives have a fitted effect of over 30% in size; note: potency is the fitted concentration of half-maximal effect)
Outline: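 GeneBLAzer PPARg UAS-bla HEK293H cells, 5 h post-plating, exposed to compounds 17 h at 37C. LiveBLAzer B/G FRET substrate added for 1 h at room temperature; beta-lactamase reporter read by fluorescence intensity.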

[6] = qHTS assay to identify small molecule antagonists of the peroxisome proliferator-activated receptor gamma (PPARg) signaling pathway - cell viability counter screen (AID 743194); note: nearly all actives have a fitted effect of over 55% in size
Outline: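 Cytotoxicity counter screen in PPARg-bla HEK293H cells, same wells as reporter assay. Compounds plus 50 nM rosiglitazone (final) for 17 h at 37 C, then viability read by CellTiter-Glo luminescence.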

[7] = qHTS assay for small molecule agonists of the antioxidant response element (ARE) signaling pathway (AID 743202; active = well fitted activation curve with a large enough effect in the signal ratio in the repeat runs, not every such curve was filed as active; the % refers to the signal ratio; note: potency is the fitted concentration of half-maximal effect)
Outline: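 HepG2 ARE-bla cells; 16 h treatment at 37 C; FRET-based beta-lactamase fluorescence read after 2 h substrate incubation at room temperature.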

[8] = qHTS assay for small molecule activators of the heat shock response signaling pathway - cell viability counter screen (AID 743209); note: nearly all actives have a fitted effect of over 50% in size
Outline: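 To flag cytotoxic compounds, HSE-bla HeLa cells plated at 1500 cells/well were dosed for 5 h at 37 C, followed by the reporter FRET read and then CellTiter-Glo, with luminescence recorded 30 min after reagent addition.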

[9] = qHTS assay for small molecule activators of the heat shock response signaling pathway (AID 743210; active = well fitted activation curve with a large enough effect in the signal ratio in the repeat runs, with a control signal flat, not every such curve was filed as active; the % refers to the signal ratio;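 note: HeLa cells with beta-lactamase reporter driven by heat shock elements; series mostly up to about 63 µM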)
Outline: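 Following overnight attachment, HSE-bla HeLa cells received test compounds for 5 h at 37 C; beta-lactamase activity was then detected via FRET substrate fluorescence.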

[10] = qHTS assay to identify small molecule agonists of the peroxisome proliferator-activated receptor delta (PPARd) signaling pathway - cell viability counter screen (AID 743211); note: nearly all actives have a fitted effect of over 55% in size
Outline: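 Following 5 h plating at 37 C and 5% CO2, PPARd UAS-bla HEK293H cells took up test compounds for 17 h. Viability was quantified by luminescence 30 min after CellTiter-Glo addition at room temperature.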

[11] = qHTS assay to identify small molecule antagonists of the peroxisome proliferator-activated receptor delta (PPARd) signaling pathway - cell viability counter screen (AID 743213); note: nearly all actives have a fitted effect of over 50% in size
Outline: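 HEK293H PPARd UAS-bla cells, 5 h pre-incubation, compound + L165041 300 nM final, 17 h 37 C; B/G FRET substrate 2 h RT; then CellTiter-Glo 30 min RT, luminescence.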

[12] = target: Bile acid receptor (Homo sapiens) (UniProt Q96RI1); test: qHTS assay to identify small molecule antagonists of the farnesoid-X-receptor (FXR) signaling pathway (AID 743217; active = well fitted inhibition curve with a large enough effect in the signal ratio in the repeat runs, not every such curve was filed as active; the % refers to the signal ratio)
Chain of Bile acid receptor (Homo sapiens) (Q96RI1 whole entry, looked up): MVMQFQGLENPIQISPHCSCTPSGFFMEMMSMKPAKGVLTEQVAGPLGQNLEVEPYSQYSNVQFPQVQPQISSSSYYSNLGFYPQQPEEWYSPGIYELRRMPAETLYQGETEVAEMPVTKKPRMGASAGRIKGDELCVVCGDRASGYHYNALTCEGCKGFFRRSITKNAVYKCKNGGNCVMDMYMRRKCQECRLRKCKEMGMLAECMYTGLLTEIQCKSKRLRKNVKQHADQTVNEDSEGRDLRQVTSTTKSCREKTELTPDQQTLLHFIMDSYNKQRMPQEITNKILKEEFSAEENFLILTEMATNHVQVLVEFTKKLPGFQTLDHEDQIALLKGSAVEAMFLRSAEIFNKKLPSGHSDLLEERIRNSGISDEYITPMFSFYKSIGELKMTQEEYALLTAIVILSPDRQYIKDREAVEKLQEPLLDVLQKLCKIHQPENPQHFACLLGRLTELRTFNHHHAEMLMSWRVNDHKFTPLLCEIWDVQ
Outline: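 Quantitative HTS, beta-lactamase reporter format: FXR-UAS-bla HEK 293T cells co-treated 16 h at 37 °C with compounds and 50 uM final chenodeoxycholic acid, then read by B/G FRET fluorescence.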

[13] = qHTS assay to identify small molecule agonists of the farnesoid-X-receptor (FXR) signaling pathway - cell viability counter screen (AID 743218); note: nearly all actives have a fitted effect of over 45% in size
Outline: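 Same-well cytotoxicity check on FXR-UAS-bla HEK 293T cells: 5 h attachment, 16 h compound at 37 C, CellTiter-Glo luminescence read at room temperature after 30 min.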

[14] = target: Bile acid receptor (Homo sapiens) (UniProt Q96RI1); test: qHTS assay to identify small molecule agonists of the farnesoid-X-receptor (FXR) signaling pathway (AID 743220; active = well fitted activation curve with a large enough effect in the signal ratio in the repeat runs, not every such curve was filed as active; the % refers to the signal ratio)
Outline: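 FXR-UAS-bla HEK 293T cells carrying a UAS-driven beta-lactamase reporter were plated for 5 h at 37C/5% CO2, then exposed to DMSO-dissolved Tox21 10K compounds for 16 h at 37C. A LiveBLAzer B/G FRET substrate was loaded for 2 h at room temperature before fluorescence reading.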

[15] = qHTS assay to identify small molecule antagonists of the farnesoid-X-receptor (FXR) signaling pathway - cell viability counter screen (AID 743221; active = well fitted cell-killing curve with a large enough effect in the repeat runs, not every such curve was filed as active; note: nearly all actives have a fitted effect of over 50% in size)
Outline: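 Compound effects on cell number were measured as CellTiter-Glo luminescence in HEK 293T cells expressing FXR-UAS-bla, after 16 h at 37 C with 50 uM CDCA (final).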

[16] = target: Vitamin D3 receptor (Homo sapiens) (UniProt P11473); test: qHTS assay to identify small molecule agonists of the vitamin D receptor (VDR) signaling pathway (AID 743222; calls by dose curve)
Chain of Vitamin D3 receptor (Homo sapiens) (P11473 whole entry, looked up): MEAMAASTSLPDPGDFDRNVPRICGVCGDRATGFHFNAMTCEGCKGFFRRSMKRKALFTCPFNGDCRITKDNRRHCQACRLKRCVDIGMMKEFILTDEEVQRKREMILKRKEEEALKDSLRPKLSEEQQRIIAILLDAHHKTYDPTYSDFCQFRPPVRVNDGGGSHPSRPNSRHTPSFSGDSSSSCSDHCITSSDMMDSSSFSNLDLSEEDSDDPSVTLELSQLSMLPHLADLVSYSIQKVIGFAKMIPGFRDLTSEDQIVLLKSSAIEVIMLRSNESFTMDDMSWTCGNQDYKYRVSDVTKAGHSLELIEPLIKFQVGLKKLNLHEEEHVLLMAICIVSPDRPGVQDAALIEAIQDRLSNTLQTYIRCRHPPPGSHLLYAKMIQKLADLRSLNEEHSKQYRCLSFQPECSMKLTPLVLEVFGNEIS
Outline: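 Using LiveBLAzer B/G FRET detection, agonism was scored in VDR-bla cells exposed overnight (16 h, 37C) to DMSO-dissolved compounds; substrate incubation was 2 h at room temperature.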

[17] = target: Vitamin D3 receptor (Homo sapiens) (UniProt P11473); test: qHTS assay to identify small molecule antagonists of the vitamin D receptor (VDR) signaling pathway (AID 743223; active = well fitted inhibition curve with a large enough effect in the signal ratio in the repeat runs, not every such curve was filed as active; the % refers to the signal ratio)
Outline: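 Beta-lactamase activity in VDR-bla cells is measured by FRET substrate fluorescence (2 h, room temperature) after cells spend 16 h at 37C with test compound and 3 nM final 1alpha,25-dihydroxyvitamin D3.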

[18] = qHTS assay for small molecule agonists of the antioxidant response element (ARE) signaling pathway - cell viability counter screen (AID 743203; calls by dose curve; note: nearly all actives have a fitted effect of over 55% in size)
Outline: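 Parallel cytotoxicity read-out for the ARE-bla screen: HepG2 reporter cells, 16 hrs with compounds, then CellTiter-Glo luminescence.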

[19] = target: Peroxisome proliferator-activated receptor delta (Homo sapiens) (UniProt Q03181); test: qHTS assay to identify small molecule agonists of the peroxisome proliferator-activated receptor delta (PPARd) signaling pathway (AID 743212; calls by dose curve)
Chain of Peroxisome proliferator-activated receptor delta (Homo sapiens) (Q03181 whole entry, looked up): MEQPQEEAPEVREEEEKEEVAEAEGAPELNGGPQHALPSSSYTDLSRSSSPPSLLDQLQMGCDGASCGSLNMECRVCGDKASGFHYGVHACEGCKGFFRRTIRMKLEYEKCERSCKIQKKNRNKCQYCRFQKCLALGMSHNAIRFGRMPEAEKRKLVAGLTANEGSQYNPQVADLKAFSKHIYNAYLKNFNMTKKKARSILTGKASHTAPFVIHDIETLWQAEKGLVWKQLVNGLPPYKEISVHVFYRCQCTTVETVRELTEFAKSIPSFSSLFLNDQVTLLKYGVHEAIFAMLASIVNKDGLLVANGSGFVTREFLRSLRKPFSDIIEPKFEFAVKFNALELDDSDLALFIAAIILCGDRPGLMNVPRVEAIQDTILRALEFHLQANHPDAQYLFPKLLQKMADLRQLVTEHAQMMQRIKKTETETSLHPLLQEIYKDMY
Outline: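 Tox21 library screened in GeneBLAzer PPARd UAS-bla HEK293H cells. After compound treatment at 37 C, a FRET-based beta-lactamase substrate was applied for 2 h and fluorescence recorded.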

[20] = target: Peroxisome proliferator-activated receptor delta (Homo sapiens) (UniProt Q03181); test: qHTS assay to identify small molecule antagonists of the peroxisome proliferator-activated receptor delta (PPARd) signaling pathway (AID 743215; active = well fitted inhibition curve with a large enough effect in the signal ratio in the repeat runs, not every such curve was filed as active; the % refers to the signal ratio;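 note: cells stimulated with agonist L165041 at 300 nM final during compound exposure; series mostly up to about 62 µM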)
Outline: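 Screen format: qHTS, antagonist mode. HEK293H PPARd-bla cells received compound and 300 nM L165041 (final), 17 h, 37 C. Beta-lactamase detected via FRET substrate fluorescence, 2 h, room temperature.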

Measured: Potency

CCCCCCCCC(CO)CCCCCC (stereo unspecified)
not listed: [18] | [19] | [20]
inactive: all other assays above

Cn1c(N)nc2nc[nH]c2c1=O
not listed: [9]
inactive: all other assays above

c1ccc(CNCc2ccccc2)cc1
not listed: [11] | [12] | [14]
inactive: all other assays above

CC(C)NCC(O)COc1ccc(CC(N)=O)cc1 (stereo unspecified)
not listed: [12] | [13] | [14] | [18] | [19] | [20]
inactive: all other assays above

N[C@H]1C(O)O[C@H](CO)[C@H](O)[C@@H]1O (stereo partly specified)
not listed: [12] | [14] | [19]
inactive: all other assays above

CCCCCCCCCCCCCCC1CO1 (stereo unspecified)
not listed: [8] | [11] | [12] | [14]
inactive: all other assays above

CC(=O)NCCCS(=O)(=O)O
active: [7] 26.5 µM
not listed: [16] | [17]
inactive: all other assays above

C=CC[N+]1([C@H]2C[C@H]3[C@@H]4CC[C@H]5C[C@H](OC(C)=O)[C@@H](N6CCCCC6)C[C@]5(C)[C@H]4CC[C@]3(C)[C@H]2OC(=O)CC)CCCCC1
not listed: [12] | [14] | [18] | [19]
inactive: all other assays above

CCOC(=S)SSC(=S)OCC
not listed: [12] | [13] | [14]
inactive: all other assays above

Oc1ccc(Sc2ccc(O)cc2)cc1
active: [5] 16.2 µM | [7] 22.8 µM
not listed: [8] | [12] | [17] | [19]
inactive: all other assays above

CC(C)CCCC(C)CCO (stereo unspecified)
not listed: [9] | [11] | [16] | [20]
inactive: all other assays above

Cc1ccc(C(=O)C(C)CN2CCCCC2)cc1 (stereo unspecified)
active: [7] 23.7 µM
not listed: [19] | [20]
inactive: all other assays above

CC(C)(C)c1cc(CO)cc(C(C)(C)C)c1O
active: [7] 31.2 µM
not listed: [12] | [15] | [19] | [20]
inactive: all other assays above

CC(=O)O[C@H]1C[C@@H]2CC[C@@H]3[C@H](CC[C@@]4(C)[C@H]3C[C@H]([N+]3(C)CCCCC3)[C@@H]4OC(C)=O)[C@@]2(C)C[C@@H]1N1CCCCC1
not listed: [8] | [16] | [17] | [19]
inactive: all other assays above

CCN1CCC[C@H]1CNC(=O)c1c(OC)ccc(Br)c1OC
not listed: [8] | [11] | [17] | [19]
inactive: all other assays above

C=C(C)C(=O)OC(C)C
not listed: [8] | [9] | [12] | [13] | [14] | [19] | [20]
inactive: all other assays above

CC(CN)CCCN (stereo unspecified)
not listed: [12] | [14] | [16] | [17] | [19] | [20]
inactive: all other assays above
